Assay results reported in PubChem BioAssay AID1159580 (chemical genetic matrix, 2015).
Among all 5,500 compounds or so, about 2,000 (36%) were called active. Inconclusive results (about 18%) are left out. No stated cut-off is given here; in the data, active means normalized growth mostly below about 0.91 (no sharp cut-off); inconclusive means no clear call, values can overlap the other calls; inactive means mostly above about 0.92. The list shows a part of the results.

Assay: chemical genetic growth profiling, strain panel (AID 1159580);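 further: tested at 20 µM; growth read once vehicle control cultures reached saturation at 30 °C; 1 = growth at the plate median or of vehicle wells; lower values mean less growth of the strain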
Conditions: S. cerevisiae deletion strains, growth OD
[1] = locus YAL021C, strain ccr4, hits give low values
[2] = locus YAL026C, strain drs2, hits give low values
[3] = locus YAL030W, strain snc1, hits give low values
[4] = locus YBL061C, strain skt5, hits give low values
[5] = locus YBR009C, strain hhf1, hits give low values
[6] = locus YBR023C, strain chs3, hits give low values
[7] = locus YBR171W, strain sec66, hits give low values
[8] = locus YBR231C, strain swc5, hits give low values
[9] = locus YBR279W, strain paf1, hits give low values
[10] = locus YCL011C, strain gbp2, hits give low values
[11] = locus YCL016C, strain dcc1, hits give low values
[12] = locus YCL069W, strain vba3, hits give low values
[13] = locus YCR088W, strain abp1, hits give low values
[14] = locus YDL005C, strain med2, hits give low values
[15] = locus YDL040C, strain nat1, hits give low values
[16] = locus YDR001C, strain nth1, hits give low values
[17] = locus YDR069C, strain doa4, hits give low values
[18] = locus YDR137W, strain rgp1, hits give low values
[19] = locus YDR159W, strain sac3, hits give low values
[20] = locus YDR297W, strain sur2, hits give low values
[21] = locus YDR334W, strain swr1, hits give low values
[22] = locus YDR335W, strain msn5, hits give low values
[23] = locus YDR392W, strain spt3, hits give low values
[24] = locus YEL003W, strain gim4, hits give low values
[25] = locus YEL037C, strain rad23, hits give low values
[26] = locus YEL061C, strain CIN8 (second series), hits give low values
[27] = locus YER015W, strain faa2, hits give low values
[28] = locus YER016W, strain bim1, hits give low values
[29] = locus YER111C, strain swi4, hits give low values
[30] = locus YER155C, strain BEM2 (second series), hits give low values
[31] = locus YFR010W, strain ubp6, hits give low values
[32] = locus YGL167C, strain pmr1, hits give low values
[33] = locus YGL173C, strain kem1, hits give low values
[34] = locus YGL227W, strain vid30, hits give low values
[35] = locus YGL240W, strain doc1, hits give low values
[36] = locus YGL253W, strain hxk2, hits give low values
[37] = locus YHR013C, strain ard1, hits give low values
[38] = locus YHR027C, strain rpn1, hits give low values
[39] = locus YHR030C, strain SLT2, hits give low values
[40] = locus YHR079C, strain IRE1, hits give low values
[41] = locus YHR142W, strain chs7, hits give low values
[42] = locus YJL092W, strain hpr5, hits give low values
[43] = locus YJL095W, strain BCK1 (second series), hits give low values
[44] = locus YJL095W, strain BCK1, hits give low values
[45] = locus YJL115W, strain asf1, hits give low values
[46] = locus YJL129C, strain trk1, hits give low values
[47] = locus YJL154C, strain vps35, hits give low values
[48] = locus YJL164C, strain tpk1, hits give low values
[49] = locus YJL166W, strain qcr8, hits give low values
[50] = locus YJL187C, strain SWE1, hits give low values
[51] = locus YJR066W, strain TOR1, hits give low values
[52] = locus YKL160W, strain elf1, hits give low values
[53] = locus YKR026C, strain gcn3, hits give low values
[54] = locus YKR091W, strain srl3, hits give low values
[55] = locus YLL001W, strain dnm1, hits give low values
[56] = locus YLL026W, hits give low values
[57] = locus YLL041C, strain sdh2, hits give low values
[58] = locus YLR027C, strain aat2, hits give low values
[59] = locus YLR113W, strain HOG1, hits give low values
[60] = locus YLR221C, strain rsa3, hits give low values
[61] = locus YLR258W, strain gsy2, hits give low values
[62] = locus YLR262C, strain YPT6 (second series), hits give low values
[63] = locus YLR320W, strain mms22, hits give low values
[64] = locus YLR342W, strain FKS1, hits give low values
[65] = locus YLR357W, strain rsc2, hits give low values
[66] = locus YLR370C, strain arc18, hits give low values
[67] = locus YLR384C, strain iki3, hits give low values
[68] = locus YML120C, strain ndi1, hits give low values
[69] = locus YMR058W, strain fet3, hits give low values
[70] = locus YMR125W, strain sto1, hits give low values
[71] = locus YMR129W, hits give low values
[72] = locus YMR205C, strain PFK2, hits give low values
[73] = locus YMR231W, strain pep5, hits give low values
[74] = locus YNL071W, strain lat1, hits give low values
[75] = locus YNL183C, strain NPR1, hits give low values
[76] = locus YNL209W, strain ssb2, hits give low values
[77] = locus YNL248C, strain rpa49, hits give low values
[78] = locus YNL322C, strain KRE1 (second series), hits give low values
[79] = locus YNR049C, strain mso1, hits give low values
[80] = locus YOR001W, strain rrp6, hits give low values
[81] = locus YOR070C, strain gyp1, hits give low values
[82] = locus YOR080W, strain dia2, hits give low values
[83] = locus YOR083W, strain WHI5, hits give low values
[84] = locus YOR106W, strain vam3, hits give low values
[85] = locus YOR231W, strain MKK1, hits give low values
[86] = locus YOR265W, strain rbl2, hits give low values
[87] = locus YOR270C, strain vph1, hits give low values
[88] = locus YOR290C, strain snf2, hits give low values
[89] = locus YPL051W, strain arl3, hits give low values
[90] = locus YPL078C, strain atp4, hits give low values
[91] = locus YPL106C, strain sse1, hits give low values
[92] = locus YPL240C, strain hsp82, hits give low values
[93] = locus YPL256C, strain CLN2, hits give low values

Measured: normalized growth

Clc1ccccc1CN1CCc2sccc2C1
inactive: [1] 1.01 | [2] 1.01 | [3] 1.01 | [4] 1 | [5] 1.01 | [6] 1.01 | [7] 1.02 | [8] 1.02 | [9] 1.02 | [10] 1.01 | [11] 1.01 | locus YCL061C, strain MRC1, hits give low values 1.01 | [12] 1.01 | [13] 1 | [14] 1.03 | [15] 1.01 | [16] 1.01 | [17] 1 | [18] 0.879 | [19] 1.03 | locus YDR195W, strain ref2 1.05 | [20] 1.01 | [21] 1.01 | [22] 1.01 | [23] 0.77 | [24] 1.01 | [25] 0.985 | [26] 1 | [27] 1.01 | [28] 1.01 | [29] 1.01 | [30] 0.928 | [31] 0.995 | [32] 1 | [33] 1.01 | [34] 1.02 | [35] 0.947 | [36] 1 | [37] 1.07 | [38] 1.01 | [39] 1.04 | [40] 1.03 | [41] 0.961 | [42] 1 | [43] 1.01 | [44] 0.985 | [45] 1 | [46] 0.973 | [47] 1.01 | [48] 0.994 | [49] 0.981 | [50] 1.01 | [51] 0.969 | [52] 0.987 | [53] 0.994 | [54] 1.01 | [55] 1.02 | [56] 1.01 | [57] 1 | [58] 1.01 | [59] 0.98 | [60] 0.983 | [61] 1.01 | [62] 0.884 | [63] 0.927 | [64] 1.01 | [65] 1.04 | [66] 1.01 | [67] 1.01 | [68] 0.986 | [69] 1.01 | [70] 1.04 | [71] 1.01 | [72] 0.998 | [73] 1.01 | [75] 0.949 | [76] 1.01 | [77] 0.953 | [78] 1.01 | [79] 1.01 | [80] 0.988 | [81] 1 | [82] 1.01 | [83] 0.982 | [84] 0.977 | [85] 1.02 | [86] 1.01 | [87] 0.952 | [88] 1 | [89] 0.973 | [90] 0.964 | [91] 1.01 | [92] 1 | [93] 1.02
active: [74] 0.906

COC(=O)[C@H](c1ccccc1Cl)N1CCc2sccc2C1
inactive: [1] 0.993 | [2] 0.99 | [3] 0.982 | [4] 0.994 | [5] 0.989 | [6] 0.981 | [7] 0.973 | [8] 0.998 | [9] 0.986 | [10] 0.968 | [11] 0.993 | [12] 0.991 | [13] 0.976 | [14] 0.991 | [15] 0.961 | [16] 0.985 | [17] 1.01 | [18] 0.912 | [19] 0.987 | locus YDR195W, strain ref2 0.971 | [20] 0.983 | [21] 0.995 | [22] 1.01 | [23] 0.984 | [24] 0.969 | [25] 0.981 | [26] 0.98 | [27] 0.986 | [28] 0.98 | [29] 0.972 | [30] 0.97 | [31] 1 | [32] 0.967 | [33] 0.979 | [34] 0.988 | [35] 0.989 | [36] 1 | [37] 1.07 | [38] 0.987 | [39] 0.961 | [40] 0.956 | [41] 1.01 | [42] 0.98 | [43] 0.983 | [44] 0.98 | [45] 1 | [46] 0.959 | [47] 0.97 | [48] 0.976 | [49] 0.991 | [50] 0.984 | [51] 0.982 | [52] 0.988 | [53] 1 | [54] 0.983 | [55] 1.01 | [56] 0.977 | [57] 0.991 | [58] 0.983 | [59] 0.932 | [60] 0.992 | [61] 0.982 | [62] 0.95 | [63] 0.963 | [64] 0.982 | [65] 1.09 | [66] 0.975 | [67] 0.975 | [68] 0.961 | [69] 0.989 | [70] 0.993 | [71] 0.979 | [72] 0.971 | [73] 0.995 | [74] 0.968 | [75] 0.941 | [76] 0.998 | [77] 1.07 | [78] 0.981 | [79] 0.978 | [80] 1 | [81] 0.986 | [82] 0.994 | [83] 0.981 | [84] 1.03 | [85] 0.938 | [86] 0.985 | [87] 1.02 | [88] 1.02 | [89] 0.992 | [90] 0.996 | [91] 0.987 | [92] 0.986 | [93] 0.894
